Laboratory results from the antibiotic and cytotoxicity screens of Wong et al. (2023).
Hit rate of the full screen: of about 39,000 compounds, about 500 (1.3%) were called active. Only a selection was taken, and actives are over-represented in it overall.

Test system: S. aureus RN4220
Assay: growth inhibition call (relative growth <= 0.2)
Details: 50 µM

Row | Structure (SMILES) | growth inhibition call
1 | C[C@H]1O[C@H](O[C@H]2[C@H](O)[C@@H](O)[C@@H](O)[C@H](O)[C@@H]2O)[C@@H](N)C[C@@H]1NC(=N)C(=O)O | inactive
2 | COC(=O)C[C@@H]1CC[C@@H]2NC[C@H](O)COC[C@H]2O1 | inactive
3 | CCO[C@H]1[C@H]2CC[C@@H]1NC2 | inactive
4 | O=[N+]([O-])c1ccc([As](=O)(O)O)cc1 | inactive
5 | Oc1ccccc1-c1ccccc1O | inactive
6 | C=C1[C@@H](C)[C@H]2[C@H](Cc3ccccc3)NC(=O)[C@]23[C@H](OC(C)=O)/C=C/[C@](C)(O)C(=O)[C@@H](C)C/C=C/[C@H]3[C@@H]1O | inactive
7 | CCCC[C@@H](C)[C@@H](OC(=O)C[C@@H](CC(=O)O)C(=O)O)[C@H](C[C@@H](C)C[C@H](O)CCCC[C@@H](O)C[C@H](O)[C@H](C)N)OC(=O)C[C@@H](CC(=O)O)C(=O)O | inactive
8 | C[C@H](O)[C@@]12[C@H]3CC=C[C@@H]1N2CC3 (some centres not stated) | inactive
9 | COc1cccc2c1C(=O)c1c(O)c3c(c(O)c1C2=O)C[C@@](O)(C(=O)CO)C[C@@H]3O[C@H]1C[C@H](N2CCO[C@H](OC)C2)[C@H](O)[C@H](C)O1 | active
10 | O=C(c1ccccc1)C12CN3CN(CN(C3)C1)C2 | inactive
11 | CN[C@@H]1[C@@H](O)[C@@H](O[C@@H]2[C@@H](O)[C@H](O[C@H]3O[C@H](CN)CC[C@H]3N)[C@@H](N)C[C@H]2N)OC[C@]1(C)O.CN[C@@H]1[C@@H](O)[C@@H](O[C@@H]2[C@@H](O)[C@H](O[C@H]3O[C@H]([C@@H](C)N)CC[C@H]3N)[C@@H](N)C[C@H]2N)OC[C@]1(C)O.CN[C@@H]1[C@@H](O)[C@@H](O[C@@H]2[C@@H](O)[C@H](O[C@H]3O[C@H]([C@@H](C)NC)CC[C@H]3N)[C@@H](N)C[C@H]2N)OC[C@]1(C)O | inactive
12 | COc1ccc2c(c1)C[C@H](N)C2 | inactive
13 | Cc1nc2c(=O)n(C)c(=O)nc-2n(C)n1 | inactive
14 | O=C1C=C2C(=CCO[C@@H]2O)O1 | inactive
15 | Cc1[nH]c2ccc(O)cc2c1CCN | inactive
16 | CC[C@@H](N)[C@@H](O)c1ccc(O)c(O)c1 | inactive
17 | COP(=S)(OC)Oc1cc(Cl)c(Cl)cc1Cl | active
18 | CCCCCCCCCCCCCCCC[n+]1ccccc1.[Cl-] | inactive
19 | N[C@@]1(C(=O)O)CC[C@@H](C(=O)O)C1.N[C@]1(C(=O)O)CC[C@H](C(=O)O)C1 | inactive
20 | C1CC2(CCN1)OCCO2 | inactive
21 | CC(=CCn1c[n+](C)c2c(N)ncnc21)CCC1(C)C(C)CCC2(C)C(C)=CCCC21.[Cl-] (configuration not stated) | active

Row | Structure (SMILES) | growth inhibition call
22 | CN(C)C(=O)CCC(=O)N1C[C@H]2C[C@@H]1CN2 | inactive
23 | O[C@H]1[C@H](O)[C@@H](O)CN2CC[C@H](O)[C@H]12 | inactive
24 | NC(=O)c1cc([N+](=O)[O-])cc([N+](=O)[O-])c1 | inactive
25 | C[C@@H](CN)CC(=O)O | inactive
26 | CN(C)C(=S)SSC(=S)N(C)C | active
27 | C[C@@H](N)Cc1c[nH]c2ccc(O)cc12 | inactive
28 | CCCCCCCCCc1ccc(O)cc1 | inactive
29 | NCCO.NCCO.O[AsH]O[AsH]O (configuration not stated) | inactive
30 | CC1=C(O)C(=O)C=C2C1=CC=C1C2(C)CCC2(C)C3CC(C)(C(=O)O)CCC3(C)CCC12C (configuration not stated) | inactive
31 | O=C(O)C[C@H]1CC[C@@H]2NC[C@H](O)COC[C@H]2O1 | inactive
32 | CCCCCCCCCC(=O)O[C@@H]1[C@@H](C)[C@]2(O)[C@@H](C=C(CO)C[C@]3(O)C(=O)C(C)=C[C@@H]23)[C@@H]2C(C)(C)[C@@]12OC(=O)CCCCCCCCC | inactive
33 | CO[C@@H]1C[C@@H](C[C@H]2CC[C@H](C)[C@H]([C@@H](C)C(=O)O)O2)O[C@]2(O[C@](C)([C@H]3CC[C@@](C)([C@H]4O[C@@H]([C@H]5O[C@@](O)(CO)[C@H](C)C[C@@H]5C)C[C@@H]4C)O3)C[C@H]2C)[C@@H]1C | active
34 | NC(=O)[C@H]1CNC(=O)C1 | inactive
35 | CCCCC(=O)N1C[C@@H]2CCNC[C@@H]21 | inactive
36 | CCn1cnc2c(Nc3cccc(Cl)c3)nc(N[C@@H]3CCCC[C@@H]3N)nc21 | inactive
37 | CCn1nc(-c2cccnc2)nc2c(=O)n(C)c(=O)nc1-2 | active
38 | CC(=O)[O][Cd][O]C(C)=O | active
39 | CC(=O)N[C@@H]1[C@H](O[C@@H]2O[C@H](C[C@@H](O)[C@H]3O[C@@H](n4ccc(=O)[nH]c4=O)[C@H](O)[C@@H]3O)[C@H](O)[C@H](O)[C@H]2NC(=O)/C=C/CCCCCCCCC(C)C)O[C@@H](CO)[C@H](O)[C@H]1O | active
40 | Oc1ccccc1N1CCNCC1 | inactive
41 | O=[N+]([O-])c1cc(O)c(O)c([N+](=O)[O-])c1 | inactive
42 | CN[C@@H]1[C@@H](O)[C@@H](O[C@@H]2[C@H](O)[C@@H](O[C@H]3O[C@H]([C@@H](C)O)[C@@H](O)[C@H](O)[C@H]3N)[C@H](N)C[C@@H]2N)OC[C@]1(C)O | inactive

Row | Structure (SMILES) | growth inhibition call
43 | O.O.O.O=C([O-])C1[O][Sb]2[O]C(=O)C([O]2)C(C(=O)[O-])[O][Sb]2[O]C(=O)C1[O]2.[K+].[K+] (configuration not stated) | inactive
44 | CC(C)(C)C(=O)C(Oc1ccc(Cl)cc1)n1cncn1 (configuration not stated) | inactive
45 | CN1CC2(CNC2)OCCS1(=O)=O | inactive
46 | c1nc(N2CCN3CCC[C@H]3C2)c2[nH]cnc2n1 | inactive
47 | C=C(C)[C@@H]1CCC(C)=C[C@H]1c1c(OC)cc(C)cc1OC | inactive
48 | CC(=O)OC1CC(OC2C(O)CC(OC3C(O)CC(OC4CCC5(C)C(CCC6C5CC(O)C5(C)C(C7=CC(=O)OC7)CCC65O)C4)OC3C)OC2C)OC(C)C1OC1OC(CO)C(O)C(O)C1O (configuration not stated) | inactive
49 | N#Cc1nn(-c2c(Cl)cc(C(F)(F)F)cc2Cl)c(N)c1S(=O)C(F)(F)F (configuration not stated) | inactive
50 | CCCCOC(=O)C1=CC(=O)CC(C)(C)O1 | inactive
51 | COC(=O)C(c1ccccc1)C1CCCCN1.Cl (configuration not stated) | inactive
52 | CNC1C(O)C(OC2C(N)CC(N)C(OC3OC(C(C)O)C(O)C(O)C3N)C2O)OCC1(C)O (configuration not stated) | active
53 | O=C1[O][SbH]23[O]C(=O)C([O]2)C2[O][SbH]4([O]C(=O)C([O]4)C1[O]3)[O]C2=O | inactive
54 | CNC(=O)Oc1ccc2c(c1)C1(C)CCN(C)C1N2C.O=S(=O)(O)O (configuration not stated) | inactive
55 | CC[C@@]1(O)C[C@H](O[C@H]2C[C@H](N(C)C)[C@H](O)[C@H](C)O2)c2c(cc3c(c2O)C(=O)c2c(O)ccc(O)c2C3=O)[C@H]1C(=O)OC | inactive
56 | O=C1O[C@H]2CN[C@@H]1C2 | inactive
57 | NCCc1nnc2n1CCCCC2 | inactive
58 | COCCCNC(=O)C1[C@@H]2CC[C@H]1CNC2 (some centres not stated) | inactive
59 | C=CCOC(Cn1ccnc1)c1ccc(Cl)cc1Cl.O=S(=O)(O)O (configuration not stated) | active
60 | CCCC(=O)c1c(O)[nH]c(=O)[nH]c1=O | inactive
61 | C[C@@]1(O)[C@H](O)[C@@H](CO)O[C@H]1n1ccc2c(N)ncnc21 | inactive
62 | OCC(Br)(Br)Br | inactive
